Compounds without any hit were thinned out: in the full panel of roughly 83,000, 20% have a hit.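 Note: values are percent growth. 100 is the growth of untreated cells, values between 100 and 0 indicate rising inhibition; between -100 and 0 indicates cell death.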 Active and inactive are the calls of the source. Rule for the calls: active = growth percent below 10; inactive = the rest.

The test system of the test is MDA-MB-468 breast. The experiment in a line: NCI-60 one-dose screen, 48 h (100 = growth as untreated, 0 = no growth, -100 = all killed). As to conditions: 10 µM unless noted.
As to `Cc1ccc2cnc(N)c(C#Cc3cc(C(=O)Nc4ccc(CN5CCN(C)CC5)c(C(F)(F)F)c4)cnc3C)c2c1`, the growth was 15.5% (inactive).
Take `N=C(N)c1ccc(-c2ccc(-c3ccccc3)s2)cc1`: the growth is -39.2% (active).
For the compound `CC(C)(C)CC(C)(C)n1nnnc1C(NC12CC3CC(CC(C3)C1)C2)c1ccccc1` (stereo not given), the growth was 65.7% (inactive).
With `C/C(=C(/c1ccc(O)cc1)c1ccc(OCCN2CCCC2)cc1)c1ccccc1` the figure was 34.7% (inactive); with `COc1cccc(C2C(C#N)=C(N)Oc3c2ccc2ccccc32)c1` (stereo not given), 11.6% (inactive); with `Nc1ccccc1-c1n[nH]c(=O)[nH]c1=O`, 135% (inactive).
As for `CC(C)(C)C(=O)/C=C/c1ccc([N+](=O)[O-])cc1`, the growth was 45.5% (inactive).
`O=C1OCC2=C1C(c1cccc(C(F)(F)F)c1)c1cc3c(cc1N2CCO)OCO3` (stereo not given): the growth is -5.36% (active).
Regarding `Cc1ccc(/C=C2\Oc3ccc(O)c(O)c3C2=O)cc1`, the growth was 58.3% (inactive).
With `O=C(O)C#Cc1ccc(Cl)cc1` the figure was 101% (inactive); with `O=c1[nH]c(-c2ccccc2)nc2sc3cc(O)ccc3c12`, 93.7% (inactive); with `O=C(OCC(O)(CO)C(=O)NC12CC3CC(CC(C3)C1)C2)c1ccc(Cl)cc1` (stereo not given), 100% (inactive).
With `CC[Si](CC)(CC)OC1[C@@H](O[Si](CC)(CC)CC)[C@@H](CNC(=O)NC)O[C@H]1n1cnc2c(NC(=O)Nc3ccccc3)ncnc21` (stereo not given in full) the figure was 97.5% (inactive).
As for `COc1ccc(C(=O)c2cc(F)c(F)c(OC)c2F)cc1OC(=O)CCl`, the growth was 61.3% (inactive).
Take `O=C(Nc1ccc(Oc2cccc(F)c2)c(Cl)c1)c1cnccn1`: the growth was 0.0833% (active).

The values above are taken from PubChem BioAssay (NCI).
